Reference: the supplement of paper PMC13380429

System: Vero E6 infected with SARS-CoV-2
Assay: inhibition of SARS-CoV-2 cytopathic effect; higher = more antiviral protection, active = above 15
Settings: 48 h

Measured: inhibition of SARS-CoV-2 cytopathic effect

O=C(CCBr)N1CCN(C(=O)CCBr)CC1 [pipobroman]
inactive: 1 nM 0.26% | 8.33 nM -0.92% | 100 nM -3.06% | 833.33 nM -6.9% | 10000 nM -3.48%

CC(=O)c1cnc2ccc(-c3cc(Cl)c(O)c(Cl)c3)nc2c1N[C@H]1CC[C@H](CN(C)C)CC1
inactive: 1 nM -1.51% | 8.33 nM 0.72% | 100 nM -1.37% | 833.33 nM 0.11% | 10000 nM -5.46%

COc1ccc2cc(CCC(C)=O)ccc2c1 [nabumetone]
inactive: 1 nM 0.72% | 8.33 nM 0.69% | 100 nM -4.19% | 833.33 nM -1.8% | 10000 nM -0.03%

CCOC(=O)Nc1ccc2c(c1)N(C(=O)CCN1CCOCC1)c1ccccc1S2 [moracizine]
inactive: 1 nM 0.84% | 8.33 nM 3.43% | 100 nM -0.23% | 833.33 nM 2.61% | 10000 nM 5.32%

COc1ccc2c(c1)/C(=C/c1cnc[nH]1)C(=O)N2
inactive: 1 nM 0.21% | 8.33 nM -1.7% | 100 nM -1.87% | 833.33 nM 4.89% | 10000 nM 6.28%

Cc1[nH]c(=O)c(C#N)cc1-c1ccc2nccn2c1 [olprinone]
inactive: 1 nM -2.15% | 8.33 nM 1.36% | 100 nM 0.52% | 833.33 nM 0.56% | 10000 nM -0.84%

O=C(O)c1nc(=O)[nH]c(=O)[nH]1 [oxonic-acid]
inactive: 1 nM -6.02% | 8.33 nM -2.79% | 100 nM 1.25% | 833.33 nM 0.64% | 10000 nM -0.52%

Cc1cccc2c1CC[C@H](CN1CCC(c3c(Cl)cccc3Cl)CC1)C[C@@H]2O
inactive: 1 nM -2.92% | 8.33 nM 0.72% | 100 nM 4.25% | 833.33 nM 1.11% | 10000 nM -8.51%

C=C1/C(=C\C=C2/CCC[C@]3(C)[C@@H]([C@H](C)OCCC(C)(C)O)CC[C@@H]23)C[C@@H](O)C[C@@H]1O [maxacalcitol]
inactive: 1 nM 1.71% | 8.33 nM 0.65% | 100 nM -1.77% | 833.33 nM 0.61% | 10000 nM -0.56%

CC(=O)N(CC(C)C(=O)O)c1c(I)cc(I)c(N)c1I (stereo not given) [iocetamic-acid]
inactive: 1 nM -1.3% | 8.33 nM 1.93% | 100 nM 1.81% | 833.33 nM 0.62% | 10000 nM 3.4%

Cc1ccc(-c2csc3ncnc(SCCC(=O)O)c23)cc1
inactive: 1 nM -0.23% | 8.33 nM 6.66% | 100 nM -1.26% | 833.33 nM 1.22% | 10000 nM 1.11%

C[C@H](CCC(=O)O)[C@H]1CC[C@H]2[C@@H]3C(=O)C[C@@H]4CC(=O)CC[C@]4(C)[C@H]3CC(=O)[C@]12C [dehydrocholate-acid]
inactive: 1 nM -5.5% | 8.33 nM -4.18% | 100 nM -2.25% | 833.33 nM -2.84% | 10000 nM -7.01%

C=C(CC)C(=O)c1ccc(OCC(=O)O)c(Cl)c1Cl [etacrynic-acid]
inactive: 1 nM 1.1% | 8.33 nM 2.25% | 100 nM 2.32% | 833.33 nM 4.17% | 10000 nM -6.97%

O=C(Nc1ccccc1)Nc1ccc(-c2ccc(C(=O)[C@@H]3CCC[C@@H]3C(=O)O)cc2)cc1
inactive: 1 nM -1.33% | 8.33 nM 1.31% | 100 nM 3.77% | 833.33 nM 1.06% | 10000 nM -1.53%

NCCc1cc(O)c(O)cc1O [oxidopamine]
inactive: 1 nM -2.92% | 8.33 nM 0.45% | 100 nM -2.01% | 833.33 nM -2.87% | 10000 nM -3.37%

CN(C)C/C=C/C(=O)Nc1cc2c(Nc3ccc(F)c(Cl)c3)ncnc2cc1O[C@H]1CCOC1 [afatinib]
inactive: 1 nM -2.03% | 8.33 nM -3.01% | 100 nM -5.33% | 833.33 nM -8.01% | 10000 nM -9.49%

CC(C)OC(=O)[C@H](C)N[P@@](=O)(OC[C@H]1O[C@@H](n2ccc(=O)[nH]c2=O)[C@](C)(F)[C@@H]1O)Oc1ccccc1
inactive: 1 nM 2.14% | 8.33 nM -0.76% | 100 nM -2.61% | 833.33 nM -0.19% | 10000 nM 0.32%

Cc1[nH]c2ccc(Cl)cc2c1C1=CCNCC1
inactive: 1 nM 0.44% | 8.33 nM 2.01% | 100 nM -0.51% | 833.33 nM 1.48% | 10000 nM 10.1%

CC(=O)c1ccc2c(c1)[C@H](NC(=O)c1ccc(F)c(Cl)c1)[C@H](O)C(C)(C)O2 [tonabersat]
inactive: 1 nM -2.31% | 8.33 nM -1.2% | 100 nM -0.8% | 833.33 nM 1.11% | 10000 nM -2.32%

COc1ccc(-c2nc3cc(C4=NNC(=O)CC4C)ccc3[nH]2)cc1 (stereo not given) [pimobendan]
inactive: 1 nM 2.75% | 8.33 nM -1.84% | 100 nM -1.74% | 833.33 nM -1.51% | 10000 nM -0.67%

CCCCC(F)(F)[C@@]1(O)CC[C@H]2[C@@H](CC(=O)[C@@H]2CCCCCCC(=O)O)O1 [lubiprostone]
inactive: 1 nM -0.41% | 8.33 nM -0.13% | 100 nM -0.73% | 833.33 nM -1.89% | 10000 nM -0.01%

CCN(CC)CCOC(=O)C1(c2ccccc2)CCCC1 [caramiphen]
inactive: 1 nM -4.57% | 8.33 nM -4.75% | 100 nM -1.97% | 833.33 nM -0.96% | 10000 nM -3.45%

O=C(/C=C/N1C[C@H]2C[C@@H]1CN2c1ccccn1)c1ccccc1O
inactive: 1 nM -0.57% | 8.33 nM -1.55% | 100 nM -0.95% | 833.33 nM -5.12% | 10000 nM -2.56%

O=[N+]([O-])c1cccc2cn[nH]c12 [7-nitroindazole]
inactive: 1 nM -1.89% | 8.33 nM 1.76% | 100 nM 3.57% | 833.33 nM 4.56% | 10000 nM -1.2%

CCCCc1nc2cc(/C=C/C(=O)NO)ccc2n1CCN(CC)CC
inactive: 1 nM 2.32% | 8.33 nM -0.4% | 100 nM -5.57% | 833.33 nM -20.5% | 10000 nM -27.9%

CCOC(=O)[C@@H](N)CCC(=O)N[C@@H](CSCc1ccccc1)C(=O)N[C@@H](C(=O)OCC)c1ccccc1 [ezatiostat]
inactive: 1 nM -0.49% | 8.33 nM 0.28% | 100 nM 1.7% | 833.33 nM 2.71% | 10000 nM 0.41%

NC[C@H]1CC[C@H](C(=O)O)CC1 [tranexamic-acid]
inactive: 1 nM 1.98% | 8.33 nM 1.51% | 100 nM 2.74% | 833.33 nM 0.85% | 10000 nM -0.32%

Cc1ncc([N+](=O)[O-])n1CC(C)O (stereo not given) [secnidazole]
inactive: 1 nM -4.41% | 8.33 nM -8.4% | 100 nM -5.52% | 833.33 nM -10.4% | 10000 nM -9.47%

CCC[C@H](NC(=O)/C(C#N)=C/c1cccc(Br)n1)c1ccccc1
inactive: 1 nM 1.89% | 8.33 nM 1.78% | 100 nM -0.09% | 833.33 nM 4.12% | 10000 nM -5.9%

O=C(O)C(=O)O.[NH-][C@@H]1CCCC[C@H]1[NH-].[Pt+2] [oxaliplatin]
inactive: 1 nM 1.5% | 8.33 nM 1.96% | 100 nM 10.3% | 833.33 nM -2.36% | 10000 nM 1%

CC1CC(OC(=O)C(O)c2ccccc2)CC(C)(C)C1 (stereo not given) [cyclandelate]
inactive: 1 nM -0.8% | 8.33 nM 0.54% | 100 nM -0.37% | 833.33 nM -0.91% | 10000 nM -1.81%

Cc1cc(C)cc(C(=O)O[C@H]2C[C@H]3CC[C@@H](C2)N3C)c1 [tropanyl-3,5-dimethylbenzoate]
inactive: 1 nM -1.37% | 8.33 nM 1.19% | 100 nM 2.71% | 833.33 nM -1.34% | 10000 nM 1%

Nc1nc2c(ccc3ccccc32)s1
inactive: 1 nM -0.98% | 8.33 nM -0.18% | 100 nM -1.85% | 833.33 nM -0.09% | 10000 nM -1.09%

O=C(NS(=O)(=O)c1ccc(Br)s1)c1ccc(Cl)cc1Cl [tasisulam]
inactive: 1 nM -0.54% | 8.33 nM 5.25% | 100 nM 0.94% | 833.33 nM -0.93% | 10000 nM 4.37%

COc1cc(Nc2c(C#N)cnc3cc(OCCCN4CCN(C)CC4)c(OC)cc23)c(Cl)cc1Cl [bosutinib]
inactive: 1 nM 0.33% | 8.33 nM -1.8% | 100 nM -1.97% | 833.33 nM -8.27% | 10000 nM -7.97%

OC[C@H]1O[C@@H](O[C@@H]2[C@H](O)[C@@H](O)[C@H](O[C@H]3[C@H](O)[C@@H](O)C(O)O[C@@H]3CO)O[C@@H]2CO)[C@H](O)[C@@H](O)[C@H]1O (stereo not given in full) [4-galactosyllactose]
inactive: 1 nM -1.88% | 8.33 nM -2.42% | 100 nM 1.58% | 833.33 nM 0.18% | 10000 nM -0.03%

CCNCCCNCCCCNCCCNCC
inactive: 1 nM -0.97% | 8.33 nM 1.01% | 100 nM 3.25% | 833.33 nM 3.4% | 10000 nM 11.4%

O=P(O)(O)C(O)(Cc1cnc2ccccn12)P(=O)(O)O [minodronic-acid]
inactive: 1 nM -2.81% | 8.33 nM -1.07% | 100 nM -0.4% | 833.33 nM 2.46% | 10000 nM -1.52%

CS(=O)(=O)c1ccc([C@@H](CC2CCCC2)C(=O)Nc2nccs2)cc1
inactive: 1 nM -0.6% | 8.33 nM -1.12% | 100 nM 1.31% | 833.33 nM 1.71% | 10000 nM 1.96%

CCCCC(=O)N(Cc1ccc(-c2ccccc2-c2nnn[nH]2)cc1)[C@H](C(=O)O)C(C)C [valsartan]
inactive: 1 nM 0.84% | 8.33 nM -1.89% | 100 nM 0.86% | 833.33 nM 0.99% | 10000 nM 0.91%
